What all share (parameters): scale not given: direction of the effect not stated beside the values
The target in assay [1] is Protein translocase subunit SecA (Escherichia coli (strain K12)) (UniProt P10408). Put plainly: Assay to Identify E. coli SecA ATPase Inhibitors. Format: functional. To be noted: 30 µM.
Assay [2] has as its target T1, Ubiquitin-activating enzyme e1, putative (Leishmania donovani (strain BPK282A1)) (UniProt E9BSI1).
T1 sequence (whole entry): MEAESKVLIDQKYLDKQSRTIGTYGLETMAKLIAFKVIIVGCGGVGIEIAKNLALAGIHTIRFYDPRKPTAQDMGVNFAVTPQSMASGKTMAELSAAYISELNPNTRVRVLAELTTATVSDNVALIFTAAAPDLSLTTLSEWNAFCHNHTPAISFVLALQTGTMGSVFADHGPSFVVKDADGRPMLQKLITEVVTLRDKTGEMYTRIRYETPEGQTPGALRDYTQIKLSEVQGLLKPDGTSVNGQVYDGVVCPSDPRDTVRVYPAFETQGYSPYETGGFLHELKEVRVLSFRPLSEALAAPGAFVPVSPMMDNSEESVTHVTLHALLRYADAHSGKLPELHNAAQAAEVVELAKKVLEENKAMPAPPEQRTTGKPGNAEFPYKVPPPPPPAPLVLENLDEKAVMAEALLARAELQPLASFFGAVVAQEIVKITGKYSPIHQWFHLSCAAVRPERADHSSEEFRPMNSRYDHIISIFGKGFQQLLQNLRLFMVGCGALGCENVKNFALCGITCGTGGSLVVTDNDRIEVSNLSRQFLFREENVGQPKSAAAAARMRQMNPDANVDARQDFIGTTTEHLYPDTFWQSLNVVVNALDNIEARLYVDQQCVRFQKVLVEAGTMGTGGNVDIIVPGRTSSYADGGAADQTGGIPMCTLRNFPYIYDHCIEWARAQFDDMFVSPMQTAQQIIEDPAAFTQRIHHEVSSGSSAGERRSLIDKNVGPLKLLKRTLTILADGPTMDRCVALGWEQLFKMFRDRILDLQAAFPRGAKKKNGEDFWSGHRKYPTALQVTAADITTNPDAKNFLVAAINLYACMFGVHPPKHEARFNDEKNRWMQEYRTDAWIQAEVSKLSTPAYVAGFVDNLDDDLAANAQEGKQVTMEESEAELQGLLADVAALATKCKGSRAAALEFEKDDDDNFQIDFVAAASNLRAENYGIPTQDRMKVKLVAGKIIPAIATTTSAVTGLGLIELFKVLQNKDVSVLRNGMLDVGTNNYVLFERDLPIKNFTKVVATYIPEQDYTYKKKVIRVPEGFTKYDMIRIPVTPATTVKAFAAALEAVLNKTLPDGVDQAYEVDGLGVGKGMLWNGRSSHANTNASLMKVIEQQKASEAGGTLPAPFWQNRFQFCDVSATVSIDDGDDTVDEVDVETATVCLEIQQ
The assay can be described thus: Leishmania donovani Ubiquitin Activating Enzyme (LdE1). To be noted: 30 µM. Format: functional.

The target of assay [3] is AMP-activated protein kinase, AMPK (Homo sapiens) (UniProt P54646+O43741+P54619+Q9UGJ0+Q9Y478+Q13131+Q9UGI9). The assay can be described thus: AMP-dependent Kinase enzyme assay. An in vitro enzyme assay that detects ADP turnover that is directly proportional to AMPK activity. This uses naive AMPK that is activated during the assay with MK-8722. Format: functional. To be noted: 30 µM.

Assay [4] addresses Sialic acid-binding Ig-like lectin 9 (Homo sapiens) (UniProt Q9Y336). Put plainly: Hs-Siglec9 ALPHAscreen SOP 20170721. To be noted: 10 µM.
A further assay concerns Trypanosoma cruzi. Put plainly: Trypanosoma cruzi phosphomannomutase and mannose-1-phosphate guanylyltransferase assay. Format: functional. To be noted: 10 µM.
In assay [5] the target is T2, Arginase-2, mitochondrial (Homo sapiens) (UniProt P78540).
T2 sequence (whole entry): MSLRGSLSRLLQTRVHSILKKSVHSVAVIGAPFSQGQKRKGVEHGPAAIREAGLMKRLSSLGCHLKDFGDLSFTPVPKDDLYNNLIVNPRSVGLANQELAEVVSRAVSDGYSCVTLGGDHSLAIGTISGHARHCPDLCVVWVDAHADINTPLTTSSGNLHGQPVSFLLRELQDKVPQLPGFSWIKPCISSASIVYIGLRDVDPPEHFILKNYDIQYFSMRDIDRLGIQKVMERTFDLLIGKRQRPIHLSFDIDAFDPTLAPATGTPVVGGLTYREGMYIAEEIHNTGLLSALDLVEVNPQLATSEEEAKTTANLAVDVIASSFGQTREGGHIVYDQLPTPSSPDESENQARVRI
The assay can be described thus: in vitro enzyme assay to detect the production of urea directly proportional to the activity of Arginase II. Note: in the data most compounds retested in dose-response had high values. Format: functional. To be noted: 33.3 µM.

Assay [6] addresses T3, Proteasome subunit beta (Trypanosoma cruzi) (UniProt O96673).
T3 sequence (whole entry): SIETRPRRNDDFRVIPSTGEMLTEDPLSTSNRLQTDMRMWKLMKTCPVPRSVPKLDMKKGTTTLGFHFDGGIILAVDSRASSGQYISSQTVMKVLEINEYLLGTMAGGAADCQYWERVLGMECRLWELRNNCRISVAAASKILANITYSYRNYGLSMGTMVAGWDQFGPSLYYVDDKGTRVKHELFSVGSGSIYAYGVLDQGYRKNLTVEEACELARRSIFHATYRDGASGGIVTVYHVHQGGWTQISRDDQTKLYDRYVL
Put plainly: Trypanosoma cruzi proteasome chymotrypsin-like activity (TcProtChymo) assay. Note: in the data most compounds retested in dose-response had high values. Format: functional. To be noted: 9.37 µM.

The species entered for a further assay is Homo sapiens. Put plainly: To identify inhibition of the IFN signalling (Jak-Stat) pathway via expression of an eGFP reporter gene under the control of an IFN-stimulated response element (ISRE) containing MxA promoter. Format: functional. To be noted: 30 µM.
Assay [7] has as its target T4, Tyrosyl-tRNA synthetase, putative (Trypanosoma cruzi (strain CL Brener)) (UniProt Q4DSP6).
T4 sequence (whole entry): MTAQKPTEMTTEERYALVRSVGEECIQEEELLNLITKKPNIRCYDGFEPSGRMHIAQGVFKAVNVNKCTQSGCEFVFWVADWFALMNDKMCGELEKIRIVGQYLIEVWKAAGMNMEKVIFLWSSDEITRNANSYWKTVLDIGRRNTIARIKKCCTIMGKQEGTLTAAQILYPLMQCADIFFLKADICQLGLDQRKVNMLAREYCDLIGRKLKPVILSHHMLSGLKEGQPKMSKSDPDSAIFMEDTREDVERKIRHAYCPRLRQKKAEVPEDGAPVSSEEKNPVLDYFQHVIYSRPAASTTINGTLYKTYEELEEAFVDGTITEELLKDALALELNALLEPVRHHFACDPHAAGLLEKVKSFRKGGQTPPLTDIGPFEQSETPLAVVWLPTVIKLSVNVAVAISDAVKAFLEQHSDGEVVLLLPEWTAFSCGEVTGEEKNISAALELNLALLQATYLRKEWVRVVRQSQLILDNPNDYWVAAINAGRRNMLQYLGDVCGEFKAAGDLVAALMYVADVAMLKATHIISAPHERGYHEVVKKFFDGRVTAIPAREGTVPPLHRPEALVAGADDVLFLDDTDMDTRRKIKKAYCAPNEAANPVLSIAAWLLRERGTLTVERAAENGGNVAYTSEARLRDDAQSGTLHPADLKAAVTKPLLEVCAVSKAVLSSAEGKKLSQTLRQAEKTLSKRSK
Put plainly: Trypanosoma cruzi tyrosyl tRNA synthetase (TcYRS) _High Tyrosine SOP. Note: in the data most compounds retested in dose-response had high values. Format: functional. To be noted: 30 µM.

Assay [8] concerns the target T4, Tyrosyl-tRNA synthetase, putative (Trypanosoma cruzi (strain CL Brener)). The assay can be described thus: Trypanosoma cruzi tyrosyl tRNA synthetase (TcYRS) SOP. Format: functional. To be noted: 30 µM.
For assay [9], the target named is Chromo domain-containing protein 1 (Saccharomyces cerevisiae (strain ATCC 204508 / S288c) (Baker's yeast)) (UniProt P32657). Put plainly: ScCHD-1 Enzyme Inhibition Assay. Note: in the data most compounds retested in dose-response had high values. To be noted: 30 µM. Format: functional.
Chain of Chromo domain-containing protein 1 (Saccharomyces cerevisiae (strain ATCC 204508 / S288c) (Baker's yeast)) (P32657 whole entry, the tested form may be a part): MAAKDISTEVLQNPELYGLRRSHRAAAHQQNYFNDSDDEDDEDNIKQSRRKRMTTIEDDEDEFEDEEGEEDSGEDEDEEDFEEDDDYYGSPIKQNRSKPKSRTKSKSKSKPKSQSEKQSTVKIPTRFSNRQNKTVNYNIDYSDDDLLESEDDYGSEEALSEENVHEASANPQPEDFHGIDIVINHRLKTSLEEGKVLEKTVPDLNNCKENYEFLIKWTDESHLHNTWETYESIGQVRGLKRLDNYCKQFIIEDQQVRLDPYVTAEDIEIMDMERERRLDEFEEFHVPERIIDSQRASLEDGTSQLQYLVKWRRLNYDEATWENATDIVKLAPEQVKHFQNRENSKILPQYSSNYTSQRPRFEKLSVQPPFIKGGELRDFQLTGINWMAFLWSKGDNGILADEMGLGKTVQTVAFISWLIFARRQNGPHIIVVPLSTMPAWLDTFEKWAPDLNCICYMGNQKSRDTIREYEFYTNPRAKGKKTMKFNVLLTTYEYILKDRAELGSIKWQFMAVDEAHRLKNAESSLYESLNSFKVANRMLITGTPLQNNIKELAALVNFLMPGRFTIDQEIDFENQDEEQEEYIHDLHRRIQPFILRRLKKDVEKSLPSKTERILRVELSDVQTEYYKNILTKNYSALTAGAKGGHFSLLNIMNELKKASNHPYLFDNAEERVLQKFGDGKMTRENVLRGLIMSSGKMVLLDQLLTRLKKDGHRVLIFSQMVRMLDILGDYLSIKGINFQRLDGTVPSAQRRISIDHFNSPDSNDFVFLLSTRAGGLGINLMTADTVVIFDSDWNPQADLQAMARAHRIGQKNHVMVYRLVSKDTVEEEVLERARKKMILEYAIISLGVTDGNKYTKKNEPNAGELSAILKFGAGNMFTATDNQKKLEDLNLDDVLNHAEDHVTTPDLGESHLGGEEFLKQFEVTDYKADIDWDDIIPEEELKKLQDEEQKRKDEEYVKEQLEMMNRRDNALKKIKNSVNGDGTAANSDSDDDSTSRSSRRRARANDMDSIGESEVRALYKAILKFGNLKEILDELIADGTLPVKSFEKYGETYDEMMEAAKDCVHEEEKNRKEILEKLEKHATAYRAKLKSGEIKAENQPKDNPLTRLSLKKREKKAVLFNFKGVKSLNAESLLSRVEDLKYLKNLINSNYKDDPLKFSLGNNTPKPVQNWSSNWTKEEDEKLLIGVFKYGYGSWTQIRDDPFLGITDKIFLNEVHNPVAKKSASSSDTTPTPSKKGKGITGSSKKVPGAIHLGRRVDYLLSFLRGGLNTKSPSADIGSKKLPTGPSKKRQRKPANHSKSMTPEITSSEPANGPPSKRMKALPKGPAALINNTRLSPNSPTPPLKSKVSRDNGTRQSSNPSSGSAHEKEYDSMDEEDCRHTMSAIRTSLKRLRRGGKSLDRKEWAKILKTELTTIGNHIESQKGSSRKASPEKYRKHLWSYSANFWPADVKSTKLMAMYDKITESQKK

For some of these results: Measured potencies and affinities stand elsewhere.

The source of these data is ChEMBL document CHEMBL3988442, “University of Dundee, Small-Polar-MMV Screening Library” (2021).

Chain of Sialic acid-binding Ig-like lectin 9 (Homo sapiens) (Q9Y336 whole entry): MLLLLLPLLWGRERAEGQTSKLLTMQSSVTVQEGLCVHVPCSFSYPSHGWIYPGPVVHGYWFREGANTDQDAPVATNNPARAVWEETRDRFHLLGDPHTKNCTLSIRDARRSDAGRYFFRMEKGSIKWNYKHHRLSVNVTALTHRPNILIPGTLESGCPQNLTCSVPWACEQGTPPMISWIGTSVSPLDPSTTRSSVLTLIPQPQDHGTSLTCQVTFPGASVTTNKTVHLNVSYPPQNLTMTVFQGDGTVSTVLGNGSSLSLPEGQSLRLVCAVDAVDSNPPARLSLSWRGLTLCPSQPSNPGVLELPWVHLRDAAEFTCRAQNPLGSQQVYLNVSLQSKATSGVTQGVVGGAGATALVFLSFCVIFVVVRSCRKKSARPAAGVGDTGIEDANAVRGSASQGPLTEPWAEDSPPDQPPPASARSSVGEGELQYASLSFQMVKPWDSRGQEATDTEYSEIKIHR
Chain of Protein translocase subunit SecA (Escherichia coli (strain K12)) (P10408 whole entry): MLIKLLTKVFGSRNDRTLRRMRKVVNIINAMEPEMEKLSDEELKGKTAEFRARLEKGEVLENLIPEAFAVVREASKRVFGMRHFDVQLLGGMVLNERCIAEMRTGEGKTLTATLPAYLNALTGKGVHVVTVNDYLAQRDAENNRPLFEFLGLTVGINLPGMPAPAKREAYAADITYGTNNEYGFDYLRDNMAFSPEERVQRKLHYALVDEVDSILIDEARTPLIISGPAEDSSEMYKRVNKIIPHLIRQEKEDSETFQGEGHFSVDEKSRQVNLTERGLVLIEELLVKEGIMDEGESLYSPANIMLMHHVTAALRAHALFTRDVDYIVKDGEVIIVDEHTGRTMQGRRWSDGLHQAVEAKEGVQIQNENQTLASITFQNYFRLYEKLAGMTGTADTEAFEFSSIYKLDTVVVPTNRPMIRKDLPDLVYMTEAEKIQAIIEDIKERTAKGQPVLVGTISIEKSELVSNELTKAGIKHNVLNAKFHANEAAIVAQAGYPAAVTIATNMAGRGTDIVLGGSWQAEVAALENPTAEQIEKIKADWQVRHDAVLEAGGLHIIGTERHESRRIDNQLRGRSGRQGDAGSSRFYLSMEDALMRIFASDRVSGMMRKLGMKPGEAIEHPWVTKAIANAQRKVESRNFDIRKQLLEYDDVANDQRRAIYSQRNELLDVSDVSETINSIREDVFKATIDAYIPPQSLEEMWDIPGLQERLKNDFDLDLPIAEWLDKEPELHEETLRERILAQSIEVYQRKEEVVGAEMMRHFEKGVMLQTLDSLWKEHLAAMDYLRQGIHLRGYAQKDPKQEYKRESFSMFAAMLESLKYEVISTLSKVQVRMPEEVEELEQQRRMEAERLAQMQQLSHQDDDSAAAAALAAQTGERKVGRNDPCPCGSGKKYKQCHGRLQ

As for `O=C(COCC1CC1)N1CCCC(n2cncn2)C1` (stereo unspecified), the Percent Effect is 1.39% in [1]; 10.8% in [2]; -12% in [3]; -7.81% in assay [4]; -3.3% in the assay on Trypanosoma cruzi; -2.81% in assay [5]. Further, the Percent Effect was 13% in assay [6]; 12.5% in the assay filed under Homo sapiens; 1.48% in assay [7]; 16.1% in assay [8]; -2.64% in assay [9].

Turning to `CCOC(=O)CCC(=O)NC(C)c1ccc(NC(=O)CC)cc1` (stereo unspecified), the Percent Effect is -1.67% in assay [1]; 7.89% in assay [2]; 2.06% in [3]; -5.73% in [4]; -1.66% with Trypanosoma cruzi; 1.18% in assay [5]. In addition, the Percent Effect is 9.88% in assay [6]; 6.92% in the assay listed under Homo sapiens; 6.38% in assay [7]; 13% in assay [8]; -3.37% in assay [9].

`Cc1nn(CC(=O)N2CCC(Nc3cccnn3)CC2)c(C)c1Cl`: the Percent Effect in assay [1] was -7.99%; in [2], 10.5%; in [3] it was -2.51%; in assay [4], 1.71%; with Trypanosoma cruzi, 10.3%; in assay [5], -4.6%. Further, the Percent Effect in [6] was 4.68%; in the assay filed under Homo sapiens, 14.1%; in assay [7], 6.37%; in [8] it was 19.5%; in assay [9], -11.8%.

In the case of `Cc1ncccc1CNCC1CCN(CC(O)c2ccccc2)CC1` (stereo unspecified), the Percent Effect in assay [1] is -5.43%; in [2], 13.9%; in assay [3], -5.86%; in assay [4], 1.69%; in the assay on Trypanosoma cruzi, -0.308%; in assay [5], -1.07%. For the same compound, the Percent Effect was 15.3% in assay [6]; 3.05% in the assay listed under Homo sapiens; 6.25% in [7]; 17.7% in assay [8]; -29.1% in assay [9].

`Cc1noc(C)c1CNCC1CCN(CC(O)c2ccccc2)CC1` (stereo unspecified): the Percent Effect in assay [1] is -1.37%; in assay [2] it was 11.4%; in assay [3], -4.26%; in assay [4], 6.03%; in the assay on Trypanosoma cruzi, -1.54%; in assay [5], -1.5%. Also, the Percent Effect in assay [6] is 9.09%; in the assay listed under Homo sapiens, -17.5%; in [7] it was 4.17%; in [8], 17.7%; in assay [9] it was -18%.

For `Cc1cn(CC(=O)NC2CCN(S(C)(=O)=O)CC2)c2ccccc12`, the Percent Effect was -4.19% in assay [1]; 0% in assay [2]; 0.231% in assay [3]; -6.08% in [4]; -2.44% in the assay on Trypanosoma cruzi; 1.74% in assay [5]. Also, the Percent Effect in [6] was 3.18%; in the assay filed under Homo sapiens, 0.23%; in [7], 2.15%; in assay [8], 8.64%; in assay [9] it was -4.9%.

For `O=C(COCc1ccccc1)N1CCCC(n2cncn2)C1` (stereo unspecified), the Percent Effect is -4.9% in assay [1]; 16.2% in assay [2]; -5.92% in assay [3]; 0.0525% in [4]; 1.79% in the assay on Trypanosoma cruzi; -2.4% in [5]. Further, the Percent Effect in assay [6] was 7.57%; in the assay listed under Homo sapiens, 11.4%; in assay [7], 6.4%; in [8], 18.5%; in assay [9], -4.59%.

For the compound `CC(C)OCCCNC(=O)CN1CCC(N2CCN(C)C2=O)CC1`, the Percent Effect in [1] was -4.79%; in [2], -12.7%; in assay [3] it was -9.11%; in assay [4], 10.6%; in the assay on Trypanosoma cruzi it was 4.82%; in assay [5] it was -1.9%. Further, the Percent Effect is 7.45% in [6]; -2.11% in the assay listed under Homo sapiens; -0.493% in assay [7]; 8.86% in assay [8]; -6.17% in [9].

`CC(C)n1ccc(-c2cc(C(=O)N3CCCC3)c3ccccn23)n1`: the Percent Effect was 2.31% in assay [1]; 13.5% in assay [2]; 128% in [3]; -12.1% in [4]; -4.79% in the assay on Trypanosoma cruzi; 0.319% in assay [5]. Further, the Percent Effect in assay [6] was 3.69%; in the assay filed under Homo sapiens it was 65.6%; in [7], -1.08%; in assay [8] it was -2.56%; in assay [9] it was -12%.

Consider `CN(CCO)C[C@@H]1CN(C(=O)c2c(F)cccc2Cl)C[C@@H]1CO`, for which the Percent Effect was -3.86% in assay [1]; 0% in assay [2]; 1.2% in assay [3]; 6% in assay [4]; -2.06% with Trypanosoma cruzi; 2.76% in [5]. The Percent Effect in assay [6] was 15.6%; in the assay filed under Homo sapiens, 9.06%; in assay [7] it was 3.23%; in assay [8] it was 3.7%; in assay [9] it was -2.59%.

As for `Cc1cnn(CC(C)NCc2ccc(S(C)(=O)=O)cc2)c1` (stereo unspecified), the Percent Effect is -2.77% in [1]; 13.9% in assay [2]; -0.525% in assay [3]; 2.13% in assay [4]; -1.74% in the assay on Trypanosoma cruzi; -3.23% in [5]. Moreover, the Percent Effect was 12.3% in [6]; 0.644% in the assay listed under Homo sapiens; 8.33% in [7]; 25.3% in assay [8]; -28% in [9].
